Shn3 inh set2 – reduction of Shn3 3'UTR firefly luciferase signal, primary screen, Schnurri-3 inhibitor project, cell-based, Clone20 osteoblasts, set 2; 360,000 tested, 0.52% active; Clone20 osteoblast Shn3 3'UTR firefly luciferase, 24 h; inhibition, % at 12.5 µM; AID 588674, 2011;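 active = mean inhibition of at least 75% with every replicate also reaching 75%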
MITF TRPM1 inh – inhibitors of MITF-dependent TRPM1 promoter reporter, primary screen, cell-based, SK-MEL-5, single point, luciferase; SK-MEL-5 TRPM1 promoter luciferase, 24 h; 330,000 tested, 0.83% active; inhibition, % at 12.5 µM;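 active = mean inhibition across replicates of 60% or more, whatever share of single replicates reaches that level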
TWEAK Fn14 block – inhibitors of TWEAK-Fn14 signaling, primary screen, luciferase reporter cells, uHTS. TWEAK-stimulated Fn14 reporter cells, luciferase luminescence, 8 h. inhibition, % at 10 µM. 360,000 tested, 2% active. AID 1159606, 2016; in the data active = inhibition above about 50%
Peg3 prom inh – Peg3 promoter-driven luciferase inhibitors, primary screen, cell-based, HeLa, luciferase luminescence; inhibition, % at 20 µM; AID 588405, 2011; 360,000 tested, 1.7% active; HeLa PEG-Prom luciferase reporter, overnight;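 active = inhibition of at least 50% at 20 µM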
TROY NFkB inh – inhibitors of TROY-driven NF-kB signaling, primary screen, Q293 LMP1-TROYcd cells, NF-kB luciferase, uHTS | 360,000 tested, 0.98% active | inhibition, % at 10 µM | Q293 LMP1-TROYcd NF-kB luciferase reporter, 4 h;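 active = compounds whose plate-normalised and pattern-corrected inhibition of the luciferase reporter signal at the single screening dose is 50% or more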
LMP1 NFkB inh – EBV LMP1-driven NF-kappaB luciferase reporter inhibitors, primary screen, cell-based, luminescence, single point | 350,000 tested, 0.69% active | AID 504558, 2011 | LMP1-induced NF-kappaB luciferase reporter cells | inhibition, % at 12.5 µM; in the data active = inhibition above about 41%
Hits are given with their value; i = inactive; ? = inconclusive; nt = no result given. Only some compounds are listed: those with a hit (about 4.1% of all), similar ones and a draw of the others.

SMILES	Shn3 inh set2	MITF TRPM1 inh	TWEAK Fn14 block	Peg3 prom inh	TROY NFkB inh	LMP1 NFkB inh
COc1ccc(-c2ccc3oc(-c4ccsc4)cc(=O)c3c2)cn1	i	i	i	i	63	i
CCc1ccc(C(=O)Cn2ncc(Cl)c(Cl)c2=O)cc1	i	i	79	i	i	i
CC(=O)C(C(C)=O)c1c(Cl)c(O)c(O)c2c(C(=O)c3ccccc3)coc12	89	i	76	i	i	i
CCOc1cccc(C(=O)Nc2cccc(-c3nnc(-c4ccc(C)cc4)o3)c2)c1	i	82.5	i	i	i	i
COc1ccc(C(=O)/C=C/C(=O)N(Cc2ccccc2)C(C(=O)NC2CCCCC2)c2ccncc2)c(O)c1 (stereo not drawn)	i	i	i	i	i	i
CCN(CC)S(=O)(=O)c1ccc2c(c1)nc(SCC(=O)NC1CC1)n2-c1ccccc1OC	i	i	61	i	nt	i
CC(=O)NC1=NC(=O)/C(=C/c2cn(C(C)=O)nc2-c2ccccc2)S1	i	i	74.2	i	i	i
CCCCCCCC[n+]1cccc2c3ccccc3ccc21	i	85.8	83.2	54.0	53.7	i
O=C1C(=O)N(c2nccs2)C(c2ccccc2)/C1=C(\O)c1ccc2c(c1)OCCO2 (stereo not drawn)	i	67	i	i	i	i
CC1(C(=O)NS(=O)(=O)c2ccc(Cl)s2)CCN1C(=O)CCc1ccccc1 (stereo not drawn)	i	nt	i	i	i	nt
CCCNC(=O)NC(=O)COC(=O)c1ccc(S(=O)(=O)N(C)c2ccccc2OC)cc1	i	i	i	i	i	i
Cc1ccc(CN(C(=O)COc2cccc(C)c2C)C2CCS(=O)(=O)C2)o1 (stereo not drawn)	i	i	i	i	i	i
COc1cc(C(=O)N(C(C)C)C2CCCCC2)cc(OC)c1OC	i	nt	i	i	i	i
CCCCCOC(=O)c1[nH]c2c(c1C)C(=O)CC(c1ccco1)C2 (stereo not drawn)	91.6	i	i	i	i	i
COCCn1c(C)cc(C(=O)COC(=O)c2ccc3ncsc3c2)c1C	i	i	i	i	i	i
COCCCNC(=O)/C=C1\Sc2ccccc2N(Cc2ccccc2F)C1=O	i	i	103	i	i	i
COc1ccc(-c2[nH]ncc2-c2ccc(Cl)cc2)c(O)c1	i	i	i	i	i	i
Cc1cc(C)cc(CC(Cc2nc3ccccc3[nH]2)c2nc3ccccc3[nH]2)c1 (stereo not drawn)	i	i	56	i	52	i
C/C=C/c1ccc(OCCCNCC(C)O)c(OC)c1 (stereo not drawn)	i	i	86	i	nt	i
CC[C@H]1OC(=O)[C@H](C)[C@@H](O[C@H]2C[C@@](C)(OC)[C@@H](O)[C@H](C)O2)[C@H](C)[C@@H](O[C@@H]2O[C@H](C)C[C@H](N(C)C)[C@H]2O)[C@](C)(O)C[C@@H](C)C(=NOCOCCOC)[C@H](C)[C@@H](O)[C@]1(C)O	i	i	i	i	i	54
O=C(/C=C/c1cn(-c2ccccc2)nc1-c1cccnc1)N1CCCC1	i	i	i	i	i	?
Cn1c(SCc2cccc(Br)c2)nnc1-c1ccncc1	i	i	i	i	i	i
CCN(CC)C(=O)c1oc2ccc(S(=O)(=O)N3CCCCCC3)cc2c1C	i	i	i	i	i	i
C#CCSc1nnnn1-c1ccc(OCC)cc1	i	i	i	i	i	i
OC(COc1ccccc1)CN1CCN(CC(O)COc2ccccc2)CC1 (stereo not drawn)	i	i	i	i	i	i
SMILES	Shn3 inh set2	MITF TRPM1 inh	TWEAK Fn14 block	Peg3 prom inh	TROY NFkB inh	LMP1 NFkB inh
CCOc1cc(CNCCCN2CCOCC2)cc(Cl)c1OCC(=O)NC(C)(C)C	i	i	i	i	i	i
Cc1cc(C(=O)CCl)c(C)n1-c1ccon1	i	i	i	53	i	i
CCCn1c(=N)n(CC(=O)c2ccc([N+](=O)[O-])cc2)c2ccccc21	i	i	i	60	i	i
Cc1c(N(C)S(=O)(=O)c2cccc(C(=O)NC(C)C)c2)c(=O)n(-c2ccccc2)n1C	i	i	i	i	i	i
O=C(OCC(=O)N1CCN(C(=O)c2ccco2)CC1)c1ccccc1C(=O)c1ccc(Cl)cc1	i	i	i	i	i	i
COc1ccc(CN(C)C(=O)c2cc(-c3ccccc3)nc3ccc(C)cc23)c(OC)c1	i	nt	53	98	i	i
CSC1=NC(=O)/C(=C\c2cccc3ccccc23)S1	i	i	i	56	i	i
O=C1c2ccccc2C(=O)N1OS(=O)(=O)c1ccc(F)cc1	i	i	i	61	i	i
O=C(Nc1ccccc1-c1ccccc1)c1ccccc1	i	i	61.6	i	i	i
Cc1[nH]c2ccccc2c1C(=O)C(C)OC(=O)c1ccccc1NCCO (stereo not drawn)	i	i	52.8	i	i	i
CCc1nc2ccc(C(=O)NCCNC(C)=O)cn2c1N(C)Cc1ccc(OC)cc1	i	nt	i	i	i	nt
O=C(Nc1ccccc1O)C(c1ccccc1)c1ccccc1	i	i	64.5	i	i	i
COc1cccc(-c2cc(N3CCN(C(=O)c4ccoc4)CC3)n3nc(-c4cccc(Cl)c4)cc3n2)c1	i	nt	i	i	i	i
O=[N+]([O-])c1cc(S(=O)(=O)N2CCCCCC2)ccc1F	i	93.0	i	101.5	i	i
COc1ccc(C(=O)NC(=S)Nc2ccc(N3CCOCC3)cc2)cc1Cl	i	i	i	i	i	i
COc1ccc(CNCCC(c2ccc(OC(C)C)cc2)c2ccccc2OC)cc1 (stereo not drawn)	96	i	i	113	i	i
O=C(c1ccoc1)N1CCN(c2cc(-c3ccco3)nc3cc(-c4ccccc4)nn23)CC1	i	nt	i	74	i	i
Cc1[nH]n(-c2ccccc2)c(=O)c1N=Nc1c(O)cc(S(=O)(=O)N(C)C)c2ccccc12	i	i	88	62	i	i
CN(C)C(CNC(=O)c1cccc(S(=O)(=O)NCc2ccccc2)c1)c1ccco1 (stereo not drawn)	i	i	i	i	i	i
O=c1oc2ccccc2cc1-c1nc2ccccc2o1	i	i	i	i	i	i
O=C(Cc1cccc(NC(=O)C2CCN(C(=O)C3CCCCC3)CC2)c1)Nc1cccc(C(=O)N2CCCCC2)c1	i	i	i	i	i	i
O=C(/C=C/Nc1cccc(C(F)(F)F)c1)C(F)(F)F	i	i	i	i	i	65
C[n+]1c(-c2ccc(C=NNC(=O)c3ccc(C(=O)NN=Cc4ccc(-c5cn6ccccc6[n+]5C)cc4)cc3)cc2)cn2ccccc21	i	i	nt	nt	nt	i
COc1cccc(C(=O)Nc2cccc(-c3nnc(-c4ccccc4)o3)c2)c1	i	i	i	i	i	i
Nc1ccc(S(=O)(=O)c2cc(O)c3ccccc3c2O)cc1	i	i	79	i	74	i
c1ccc(-c2ncc(CSc3nncn3-c3ccccc3)s2)cc1	i	i	i	i	i	i
Cc1ccc(NC2=C(NCCO)C(=O)c3ccccc3C2=O)cc1	i	i	i	i	i	i
Cc1ccc2nc(SCC(=O)c3c(C)[nH]c4ccccc34)[nH]c2c1	i	i	i	i	i	i

Screening results as filed in PubChem.
